Experiments:
Assay in all cases: DAPPL (digital affinity profiling via proximity ligation, sequencing); 10 mM Tris-HCl pH 7.5, 50 mM NaCl, 1 mM DTT, 4% glycerol, room temperature, 30 min; GST-TFs on glutathione beads, 16-mer random dsDNA library, 0.1% formaldehyde crosslink after washing; high values mean tight binding
FEV = biological target: T1, FEV (Homo sapiens, UniProt Q99581 1-238); conditions: protein: recombinant; tags: N-terminal GST; dsDNA, one strand shown
T1 sequence: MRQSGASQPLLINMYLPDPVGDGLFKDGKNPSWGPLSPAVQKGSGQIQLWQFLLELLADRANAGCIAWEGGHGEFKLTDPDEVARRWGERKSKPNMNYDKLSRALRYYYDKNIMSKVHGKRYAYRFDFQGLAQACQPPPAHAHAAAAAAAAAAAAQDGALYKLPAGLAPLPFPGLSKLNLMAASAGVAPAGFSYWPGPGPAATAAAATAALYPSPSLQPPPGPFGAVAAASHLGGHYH
In short: (§1)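 Binding signal is defined as a hexamer's read frequency for one factor over its frequency for the tag-only sample. To obtain reads, GST-fused human transcription factors were expressed in yeast, captured on glutathione beads, barcoded with DNA and pooled with that sample. Pools met 200 nmole of a 16-mer random double-stranded DNA library in Tris/NaCl/DTT/glycerol buffer for 30 min at room temperature before washing, 0.1% formaldehyde crosslinking, proximity ligation (BsaI/T4 ligase, 1 h, 37 °C), PCR and Illumina NextSeq500 sequencing.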

ETV5 = ETV5 (Homo sapiens, UniProt P41161 1-510); conditions: protein: recombinant; tags: N-terminal GST; dsDNA, one strand shown
In short: as §1

HSF1 = HSF1 (Homo sapiens, UniProt Q00613 1-529); conditions: protein: recombinant; tags: N-terminal GST; chain copies: 3; dsDNA, one strand shown
In short: as §1

SPIC = biological target: T2, SPIC (Homo sapiens, UniProt Q8N5J4 1-248); conditions: protein: recombinant; tags: N-terminal GST; dsDNA, one strand shown
T2 sequence: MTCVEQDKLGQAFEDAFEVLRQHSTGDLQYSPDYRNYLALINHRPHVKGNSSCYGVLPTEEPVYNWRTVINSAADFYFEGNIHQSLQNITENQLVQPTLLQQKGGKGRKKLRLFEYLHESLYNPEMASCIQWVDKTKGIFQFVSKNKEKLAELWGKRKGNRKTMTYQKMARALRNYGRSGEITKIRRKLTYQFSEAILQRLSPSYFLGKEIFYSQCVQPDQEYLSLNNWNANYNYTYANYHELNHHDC
In short: as §1

ELF4 = ELF4 (Homo sapiens, UniProt Q99607 1-663); conditions: protein: recombinant; tags: N-terminal GST; dsDNA, one strand shown
In short: as §1

ELK4 = biological target: T3, ELK4 (Homo sapiens, UniProt P28324-2 1-405); conditions: protein: recombinant; tags: N-terminal GST; dsDNA, one strand shown
T3 sequence: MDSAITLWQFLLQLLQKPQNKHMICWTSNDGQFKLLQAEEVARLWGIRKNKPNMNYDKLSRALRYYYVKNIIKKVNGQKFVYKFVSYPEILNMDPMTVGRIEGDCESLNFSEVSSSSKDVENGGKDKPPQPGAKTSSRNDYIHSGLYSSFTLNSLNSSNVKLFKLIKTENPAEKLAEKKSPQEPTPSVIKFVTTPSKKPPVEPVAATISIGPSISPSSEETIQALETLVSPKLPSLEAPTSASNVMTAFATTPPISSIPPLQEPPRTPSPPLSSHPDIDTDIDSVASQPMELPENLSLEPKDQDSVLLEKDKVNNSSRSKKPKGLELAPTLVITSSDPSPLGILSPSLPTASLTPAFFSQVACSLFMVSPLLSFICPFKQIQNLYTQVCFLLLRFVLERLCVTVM
In short: as §1

ETV2 = biological target: T4, ETV2 (Homo sapiens, UniProt O00321 1-342); conditions: protein: recombinant; tags: N-terminal GST; dsDNA, one strand shown
T4 sequence: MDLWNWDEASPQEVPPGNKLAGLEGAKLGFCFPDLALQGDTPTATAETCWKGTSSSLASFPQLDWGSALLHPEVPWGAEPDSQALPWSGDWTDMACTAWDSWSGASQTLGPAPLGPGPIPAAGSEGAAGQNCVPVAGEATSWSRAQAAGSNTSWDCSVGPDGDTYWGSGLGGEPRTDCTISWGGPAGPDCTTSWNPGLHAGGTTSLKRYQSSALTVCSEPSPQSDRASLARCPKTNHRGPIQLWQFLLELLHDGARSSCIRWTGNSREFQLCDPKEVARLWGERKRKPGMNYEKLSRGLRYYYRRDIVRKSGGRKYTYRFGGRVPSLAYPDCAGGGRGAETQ
In short: as §1

ELF3 = biological target: T5, ELF3 (Homo sapiens, UniProt P78545 1-371); conditions: protein: recombinant; tags: N-terminal GST; dsDNA, one strand shown
T5 sequence: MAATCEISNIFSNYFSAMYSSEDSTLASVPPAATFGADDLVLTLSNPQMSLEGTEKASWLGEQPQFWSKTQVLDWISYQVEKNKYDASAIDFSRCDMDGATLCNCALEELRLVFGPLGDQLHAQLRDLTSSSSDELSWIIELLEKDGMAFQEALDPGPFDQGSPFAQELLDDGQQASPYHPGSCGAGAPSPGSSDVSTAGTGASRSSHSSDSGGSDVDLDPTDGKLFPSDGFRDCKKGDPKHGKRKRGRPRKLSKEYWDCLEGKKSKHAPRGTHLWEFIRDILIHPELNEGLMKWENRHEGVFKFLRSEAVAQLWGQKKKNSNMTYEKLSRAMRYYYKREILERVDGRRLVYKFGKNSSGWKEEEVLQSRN
In short: as §1

CRX = CRX (Homo sapiens, UniProt O43186 1-299); conditions: protein: recombinant; tags: N-terminal GST; dsDNA, one strand shown
In short: as §1

ETV1 = ETV1 (Homo sapiens, UniProt P50549 1-477); conditions: protein: recombinant; tags: N-terminal GST; dsDNA, one strand shown
In short: as §1

ERF = biological target: T6, ERF (Homo sapiens, UniProt P50548 1-548); conditions: protein: recombinant; tags: N-terminal GST; dsDNA, one strand shown
T6 sequence: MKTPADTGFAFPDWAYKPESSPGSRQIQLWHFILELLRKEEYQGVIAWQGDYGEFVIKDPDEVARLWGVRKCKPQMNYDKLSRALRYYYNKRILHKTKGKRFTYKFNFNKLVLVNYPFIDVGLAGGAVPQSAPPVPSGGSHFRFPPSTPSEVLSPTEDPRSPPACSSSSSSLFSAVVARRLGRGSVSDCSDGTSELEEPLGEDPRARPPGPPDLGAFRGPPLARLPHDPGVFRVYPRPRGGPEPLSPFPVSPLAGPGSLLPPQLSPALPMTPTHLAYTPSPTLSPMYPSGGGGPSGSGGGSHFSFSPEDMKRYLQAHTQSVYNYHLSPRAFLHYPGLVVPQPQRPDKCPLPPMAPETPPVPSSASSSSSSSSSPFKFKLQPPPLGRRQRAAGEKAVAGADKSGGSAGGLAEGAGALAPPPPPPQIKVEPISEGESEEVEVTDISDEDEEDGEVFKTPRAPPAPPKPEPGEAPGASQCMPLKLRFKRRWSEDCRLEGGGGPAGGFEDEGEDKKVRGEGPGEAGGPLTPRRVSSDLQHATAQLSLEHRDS
In short: as §1

ETV3L = biological target: T7, ETV3L (Homo sapiens, UniProt Q6ZN32 1-361); conditions: protein: recombinant; tags: N-terminal GST; dsDNA, one strand shown
T7 sequence: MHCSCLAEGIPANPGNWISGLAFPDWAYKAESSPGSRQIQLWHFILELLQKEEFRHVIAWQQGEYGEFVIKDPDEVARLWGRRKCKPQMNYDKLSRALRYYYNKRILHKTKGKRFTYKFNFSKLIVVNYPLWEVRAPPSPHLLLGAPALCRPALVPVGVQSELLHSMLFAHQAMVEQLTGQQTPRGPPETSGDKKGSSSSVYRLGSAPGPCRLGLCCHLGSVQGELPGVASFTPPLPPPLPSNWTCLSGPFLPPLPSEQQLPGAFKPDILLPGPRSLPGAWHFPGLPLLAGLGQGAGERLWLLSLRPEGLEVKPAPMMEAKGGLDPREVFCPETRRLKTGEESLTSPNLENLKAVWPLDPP
In short: as §1

ETS2 = biological target: T8, ETS2 (Homo sapiens, UniProt P15036 1-469); conditions: protein: recombinant; tags: N-terminal GST; dsDNA, one strand shown
T8 sequence: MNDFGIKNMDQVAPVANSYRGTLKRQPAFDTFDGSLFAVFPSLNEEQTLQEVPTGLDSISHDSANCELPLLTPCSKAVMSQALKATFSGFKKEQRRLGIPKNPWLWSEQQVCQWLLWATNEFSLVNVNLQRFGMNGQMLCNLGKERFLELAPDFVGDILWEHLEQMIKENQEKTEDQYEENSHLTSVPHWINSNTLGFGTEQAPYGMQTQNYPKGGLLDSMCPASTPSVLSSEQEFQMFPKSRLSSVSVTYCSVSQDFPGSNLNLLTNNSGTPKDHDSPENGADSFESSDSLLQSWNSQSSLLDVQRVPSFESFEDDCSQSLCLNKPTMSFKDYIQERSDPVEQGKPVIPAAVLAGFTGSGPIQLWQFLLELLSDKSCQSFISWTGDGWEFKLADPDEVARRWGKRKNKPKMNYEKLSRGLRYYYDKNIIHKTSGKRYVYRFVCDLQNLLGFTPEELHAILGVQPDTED
In short: as §1

SPDEF = biological target: T9, SPDEF (Homo sapiens, UniProt O95238 1-335); conditions: protein: recombinant; tags: N-terminal GST; dsDNA, one strand shown
T9 sequence: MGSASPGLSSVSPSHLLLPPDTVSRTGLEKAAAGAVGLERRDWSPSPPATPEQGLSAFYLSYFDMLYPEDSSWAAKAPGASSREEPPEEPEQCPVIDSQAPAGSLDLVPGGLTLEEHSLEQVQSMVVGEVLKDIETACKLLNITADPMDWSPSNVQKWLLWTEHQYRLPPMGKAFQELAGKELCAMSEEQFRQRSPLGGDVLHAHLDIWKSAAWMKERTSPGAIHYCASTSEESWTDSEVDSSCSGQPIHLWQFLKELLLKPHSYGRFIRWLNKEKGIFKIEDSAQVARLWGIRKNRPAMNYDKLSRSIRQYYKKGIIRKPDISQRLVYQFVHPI
In short: as §1

ETV7 = biological target: T10, ETV7 (Homo sapiens, UniProt Q9Y603 1-341); conditions: protein: recombinant; tags: N-terminal GST; dsDNA, one strand shown
T10 sequence: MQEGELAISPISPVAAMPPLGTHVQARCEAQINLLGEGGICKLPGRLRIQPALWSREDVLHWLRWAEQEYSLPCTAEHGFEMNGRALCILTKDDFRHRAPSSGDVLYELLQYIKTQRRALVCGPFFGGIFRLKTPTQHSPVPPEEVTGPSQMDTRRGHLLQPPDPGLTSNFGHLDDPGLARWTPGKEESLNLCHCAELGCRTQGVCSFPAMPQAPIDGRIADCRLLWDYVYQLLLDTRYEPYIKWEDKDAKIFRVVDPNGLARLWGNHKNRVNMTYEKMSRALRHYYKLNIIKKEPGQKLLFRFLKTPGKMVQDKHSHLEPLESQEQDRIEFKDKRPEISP
In short: as §1

ELF5 = biological target: T11, ELF5 (Homo sapiens, UniProt Q9UKW6-2 1-255); conditions: protein: recombinant; tags: N-terminal GST; dsDNA, one strand shown
T11 sequence: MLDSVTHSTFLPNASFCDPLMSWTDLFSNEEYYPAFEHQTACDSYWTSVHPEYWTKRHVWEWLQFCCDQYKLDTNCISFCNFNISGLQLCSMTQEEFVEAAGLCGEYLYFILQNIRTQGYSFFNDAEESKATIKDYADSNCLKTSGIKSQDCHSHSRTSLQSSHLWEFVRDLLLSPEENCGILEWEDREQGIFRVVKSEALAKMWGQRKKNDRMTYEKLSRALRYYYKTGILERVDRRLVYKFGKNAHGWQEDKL
In short: as §1

ETV3 = biological target: T12, ETV3 (Homo sapiens, UniProt P41162-2 1-143); conditions: protein: recombinant; tags: N-terminal GST; dsDNA, one strand shown
T12 sequence: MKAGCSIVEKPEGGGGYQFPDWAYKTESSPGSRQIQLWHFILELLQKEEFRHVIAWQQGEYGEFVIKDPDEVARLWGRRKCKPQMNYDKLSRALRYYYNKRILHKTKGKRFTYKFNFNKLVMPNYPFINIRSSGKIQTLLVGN
In short: as §1

ETV6 = ETV6 (Homo sapiens, UniProt P41212 1-452); conditions: protein: recombinant; tags: N-terminal GST; dsDNA, one strand shown
In short: as §1

Chain of ELF4 (Q99607 whole entry): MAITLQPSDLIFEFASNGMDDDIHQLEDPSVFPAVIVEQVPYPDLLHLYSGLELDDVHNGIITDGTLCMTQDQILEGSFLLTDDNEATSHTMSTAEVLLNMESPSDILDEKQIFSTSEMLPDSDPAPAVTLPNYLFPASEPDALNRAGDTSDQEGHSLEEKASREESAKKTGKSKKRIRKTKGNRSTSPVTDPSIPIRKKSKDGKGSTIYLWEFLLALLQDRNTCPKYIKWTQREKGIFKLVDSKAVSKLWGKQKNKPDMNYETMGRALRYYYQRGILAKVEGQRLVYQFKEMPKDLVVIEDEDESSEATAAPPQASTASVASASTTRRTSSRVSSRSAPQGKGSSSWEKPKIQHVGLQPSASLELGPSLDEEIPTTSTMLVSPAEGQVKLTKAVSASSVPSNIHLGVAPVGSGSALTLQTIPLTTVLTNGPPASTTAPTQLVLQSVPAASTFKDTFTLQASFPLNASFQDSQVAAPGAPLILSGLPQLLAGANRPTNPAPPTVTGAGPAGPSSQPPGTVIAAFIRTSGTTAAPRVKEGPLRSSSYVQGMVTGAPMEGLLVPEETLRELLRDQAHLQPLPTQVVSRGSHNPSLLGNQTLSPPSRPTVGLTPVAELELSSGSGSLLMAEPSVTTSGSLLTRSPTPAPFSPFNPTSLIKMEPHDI
Chain of CRX (O43186 whole entry): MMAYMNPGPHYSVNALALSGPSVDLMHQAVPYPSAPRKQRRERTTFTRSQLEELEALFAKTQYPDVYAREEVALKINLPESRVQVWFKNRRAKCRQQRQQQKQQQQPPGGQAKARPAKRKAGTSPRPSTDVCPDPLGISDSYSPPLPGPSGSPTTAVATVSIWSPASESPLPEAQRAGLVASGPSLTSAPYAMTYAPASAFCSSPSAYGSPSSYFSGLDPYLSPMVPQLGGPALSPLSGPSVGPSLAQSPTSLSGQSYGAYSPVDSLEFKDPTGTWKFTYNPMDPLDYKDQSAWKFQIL
Chain of HSF1 (Q00613 whole entry): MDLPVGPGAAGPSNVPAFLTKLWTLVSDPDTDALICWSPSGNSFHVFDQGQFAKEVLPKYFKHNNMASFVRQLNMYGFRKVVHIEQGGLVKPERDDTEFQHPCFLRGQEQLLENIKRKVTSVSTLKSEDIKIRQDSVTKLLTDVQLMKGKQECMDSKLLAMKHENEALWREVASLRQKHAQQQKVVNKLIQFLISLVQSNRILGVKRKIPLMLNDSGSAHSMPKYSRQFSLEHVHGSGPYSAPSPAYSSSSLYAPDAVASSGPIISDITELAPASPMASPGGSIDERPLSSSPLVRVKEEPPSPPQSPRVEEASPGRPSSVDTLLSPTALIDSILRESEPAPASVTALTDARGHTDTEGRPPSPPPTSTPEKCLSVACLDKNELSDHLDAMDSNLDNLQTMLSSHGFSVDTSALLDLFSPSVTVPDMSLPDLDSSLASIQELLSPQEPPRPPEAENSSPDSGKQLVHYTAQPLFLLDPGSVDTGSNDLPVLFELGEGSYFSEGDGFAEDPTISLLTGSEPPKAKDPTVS
Chain of ETV1 (P50549 whole entry): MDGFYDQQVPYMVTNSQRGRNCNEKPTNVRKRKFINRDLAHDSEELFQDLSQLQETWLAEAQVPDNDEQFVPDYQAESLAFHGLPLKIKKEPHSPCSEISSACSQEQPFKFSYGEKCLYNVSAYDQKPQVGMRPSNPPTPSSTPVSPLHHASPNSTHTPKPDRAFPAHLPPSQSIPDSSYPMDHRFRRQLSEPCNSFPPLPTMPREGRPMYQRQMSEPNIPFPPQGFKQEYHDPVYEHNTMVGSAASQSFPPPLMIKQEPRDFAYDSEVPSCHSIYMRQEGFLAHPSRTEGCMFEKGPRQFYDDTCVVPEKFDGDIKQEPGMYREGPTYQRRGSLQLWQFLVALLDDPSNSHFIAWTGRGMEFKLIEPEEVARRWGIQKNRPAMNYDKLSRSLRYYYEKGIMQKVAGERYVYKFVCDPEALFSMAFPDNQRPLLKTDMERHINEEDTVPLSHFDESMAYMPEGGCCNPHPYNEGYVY
Chain of ETV6 (P41212 whole entry): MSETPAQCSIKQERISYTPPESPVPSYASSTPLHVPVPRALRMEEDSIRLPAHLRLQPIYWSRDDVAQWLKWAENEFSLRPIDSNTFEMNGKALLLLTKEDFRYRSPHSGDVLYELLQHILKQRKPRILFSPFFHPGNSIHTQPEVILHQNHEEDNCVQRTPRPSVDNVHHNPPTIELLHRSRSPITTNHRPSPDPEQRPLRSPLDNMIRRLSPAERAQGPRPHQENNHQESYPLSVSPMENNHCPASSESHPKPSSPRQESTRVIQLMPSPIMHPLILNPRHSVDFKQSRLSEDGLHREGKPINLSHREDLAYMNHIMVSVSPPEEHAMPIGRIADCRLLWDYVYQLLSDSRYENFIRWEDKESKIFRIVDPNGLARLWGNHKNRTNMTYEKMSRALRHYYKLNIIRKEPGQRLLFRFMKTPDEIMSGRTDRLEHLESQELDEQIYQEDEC
Chain of ETV5 (P41161 whole entry): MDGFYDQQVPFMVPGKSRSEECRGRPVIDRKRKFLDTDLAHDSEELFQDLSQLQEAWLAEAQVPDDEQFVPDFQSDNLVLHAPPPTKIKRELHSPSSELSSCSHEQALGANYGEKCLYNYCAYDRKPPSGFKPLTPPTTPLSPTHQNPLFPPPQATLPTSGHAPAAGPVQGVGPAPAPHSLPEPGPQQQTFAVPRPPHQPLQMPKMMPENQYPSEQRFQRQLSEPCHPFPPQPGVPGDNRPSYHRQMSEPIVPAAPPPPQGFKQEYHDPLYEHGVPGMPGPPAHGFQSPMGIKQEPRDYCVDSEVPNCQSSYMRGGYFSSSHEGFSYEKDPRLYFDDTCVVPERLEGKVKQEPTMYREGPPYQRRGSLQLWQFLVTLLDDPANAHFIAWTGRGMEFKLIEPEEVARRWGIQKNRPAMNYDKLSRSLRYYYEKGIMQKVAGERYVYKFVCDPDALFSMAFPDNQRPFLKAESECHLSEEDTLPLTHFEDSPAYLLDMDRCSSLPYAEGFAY

CGATCC
binding signal (FEV): 1.2 fold enrichment (6-mer frequency, TF over GST control)
binding signal (ETV5): 1.19 fold enrichment (6-mer frequency, TF over GST control)
binding signal (HSF1): 1.31 fold enrichment (6-mer frequency, TF over GST control)
binding signal (SPIC): 1.11 fold enrichment (6-mer frequency, TF over GST control)
binding signal (ELF4): 1.21 fold enrichment (6-mer frequency, TF over GST control)
binding signal (ELK4): 1.11 fold enrichment (6-mer frequency, TF over GST control)
binding signal (ETV2): 1.19 fold enrichment (6-mer frequency, TF over GST control)
binding signal (ELF3): 1.08 fold enrichment (6-mer frequency, TF over GST control)
binding signal (CRX): 1.27 fold enrichment (6-mer frequency, TF over GST control)
binding signal (ETV1): 1.25 fold enrichment (6-mer frequency, TF over GST control)
binding signal (ERF): 1.33 fold enrichment (6-mer frequency, TF over GST control)
binding signal (ETV3L): 1.18 fold enrichment (6-mer frequency, TF over GST control)
binding signal (ETS2): 1.2 fold enrichment (6-mer frequency, TF over GST control)
binding signal (SPDEF): 1.4 fold enrichment (6-mer frequency, TF over GST control)
binding signal (ETV7): 1.1 fold enrichment (6-mer frequency, TF over GST control)
binding signal (ELF5): 1.2 fold enrichment (6-mer frequency, TF over GST control)
binding signal (ETV3): 1.24 fold enrichment (6-mer frequency, TF over GST control)
binding signal (ETV6): 1.23 fold enrichment (6-mer frequency, TF over GST control)
